Assay outcomes from PubChem BioAssay.
Sampled rows, rich in hits. Any-hit rate of the full collection: about 3.8%.
ATXN viability = Viability Counterscreen for Primary qHTS for Inhibitors of ATXN expression; S2 cells (HEK-293 line with an ATXN2-luciferase reporter) viability, CellTiter-Fluor protease fluorescence, 24 h; Potency, µM (highest dose often 56.7 µM), most hits filed as cytotoxic; 0.49% of 400,000 active; note: nearly all actives have a fitted effect of over 40% in size
ATXN2 expr inh = Primary qHTS for Inhibitors of ATXN expression; HEK-293 ATXN2-luciferase reporter, luminescence, 24 h; 0.72% of 360,000 active; Potency, µM (doses to about 57 µM), for inactives: at the highest dose activity change, negative = inhibition, most hits filed as inhibitors; AID 1745845, 2022; note: % is set by controls: 0 for no effect and ±100 for the full control effect; nearly all actives have a fitted effect of over 55% in size
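qHTS (up to 57 uM final) was run with 24 h compound exposure of reporter cells at 37 °C. Each well was multiplexed: SteadyGlo luminescence measured ATXN2-luciferase expression after a fluorogenic Gly-Phe-AFC viability readout (25 uM final).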
TGFb inhibitor = qHTS for Inhibitors of TGF-b; 1.2% of 410,000 active; HepG2 CAGA-GFP TGF-b/SMAD3 reporter, GFP fluorescence, 18 h; TGF-beta stimulated, 500 pg/mL final; Potency, µM (series often up to 46.1 µM), without a hit: at the highest dose activity, negative = inhibition, actives largely listed as inhibitors; note: % is set by controls: 0 for no effect and ±100 for the full control effect; nearly all actives have a fitted effect of over 65% in size
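Smad-responsive CAGA-GFP expression was quantified in HEPG2 cells exposed to compounds and 500 pg/mL final TGF-beta for 18 h at 37 degrees C; unstimulated wells defined full inhibition.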
HT1080-NT tox = qHTS for induction of synthetic lethality in tumor cells producing 2HG: qHTS for the HT-1080-NT fibrosarcoma cell line; HT-1080-NT fibrosarcoma viability, CellTiter-Glo ATP luminescence, 48 h; Potency, µM (top dose mostly 46.1 µM), for inactives: at the top dose activity, negative = less viability, hits mostly cytotoxic; 1.6% of 360,000 active;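 note: NT is the 2HG producing partner of a matched IDH1 knockdown line; 0% = DMSO-treated cells and -100% = media-only wells without cells; nearly all actives have a fitted effect of over 55% in size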
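A 48-hour cytotoxicity screen used HT-1080-NT cells plated 2 hours before compound delivery. ATP-based CellTiter-Glo luminescence measured viability, normalized to DMSO and no-cell controls.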
HT1080 IDH1KD tx = qHTS for induction of synthetic lethality in tumor cells producing 2HG: qHTS for the HT-1080-IDH1KD cell line | HT-1080 IDH1 knockdown viability, ATP luminescence, 48 h | Potency, µM (doses to about 46.1 µM), without a hit: at the highest dose activity, negative = toxicity, hits mostly cytotoxic | 2% of 360,000 active;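 note: 0% = DMSO wells and -100% = cell-free medium wells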
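After a 2 h attachment period, IDH1KD HT-1080 cells took pin-transferred compound for 48 h at 37 °C; ATP-based luminescence after 10 min room-temperature reagent incubation reported viability.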
HepG2 viability = qHTS for Inhibitors of TGF-b: Cytotox Counterscreen; HepG2 CAGA-GFP viability, ATP luminescence, 18 h; Potency, µM (series often up to 46.1 µM), for inactives: at the highest dose activity change, negative = cytotoxicity, hits mostly cytotoxic; 0.76% of 410,000 active; AID 588856, 2011
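CellTiter-Glo luminescence gave cytotoxicity after 18 hours at 37 degrees C. The cells were HepG2 CAGA-GFP in 1% FBS DMEM, stimulated with 500 pg/mL TGF-beta after compound addition. %Activity was normalised to no-cell wells (complete cell-killing) and DMSO (no toxicity), and curves were fitted and classified.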
The depositor's hits bear a star; i = inactive; ? = inconclusive; · = no result given; [ ] = another dose, or the depositor's remark. Calls come from the whole dose curve; as a rule, active = well fitted curve in the direction sought with a large enough effect; inconclusive = small, poorly fitted or top-dose-only effect, or another doubt; inactive = no such curve, though single readings can be large; an effect the other way counts as inactive or inconclusive. Potency is the fitted concentration of half-maximal effect.

SMILES	ATXN viability	ATXN2 expr inh	TGFb inhibitor	HT1080-NT tox	HT1080 IDH1KD tx	HepG2 viability
CCCCNc1ccc(C(F)(F)F)cc1S(=O)(=O)NCCc1ccc(F)cc1	?	0.0%	?	?	?	5.01µM*
O=C1C=CC(O)(c2cc(=O)c3c(O)cc(O)cc3o2)C=C1	12.6µM*	7.94µM*	3.98µM*	7.31µM*	7.31µM*	15.8µM*
O=C(Nc1cc(F)ccc1F)C1CCN(C(=O)c2cnn(-c3ccccc3)c2-n2cccc2)CC1	?	-10.4%	?	·	·	-24.2%
CCN1CCN(c2nc(-c3ccccc3)c3ccccc3n2)CC1	i	-18.0%	-22.6%	13µM*	?	-11.5%
COc1ccc(-c2csc(NC(=S)NC(=O)/C=C/c3ccco3)n2)cc1Br	i	?	-18.4%	3.66µM*	2.59µM*	0.2%
O=C(Nc1cccc(Cl)c1)c1cccc(Oc2ccc([N+](=O)[O-])cc2Cl)c1	?	·	15.8µM*	?	?	-29.2%
CCn1cc(CN2CCCC(C(=O)Nc3ccc(-c4nc5ccccc5[nH]4)cc3)C2)c(C)n1 (configuration not stated)	i	-0.5%	0.0%	-22.5%	?	-1.3%
CC1=NN(S(=O)(=O)c2ccc(C)cc2)C(=O)c2ccccc2O1	i	·	-2.5%	0.0%	7.9%	2.1%
Nc1nnc(-c2ccc([N+](=O)[O-])o2)s1	?	-39.4%	?	23.1µM*	-18.3%	-98.6%
O=C(N/N=C/c1ccccc1)c1c(O)c2ccccc2[nH]c1=O	?	-35.9%	1.7%	-7.2%	-24.2%	1.7%
NC(=O)Nc1cc(-c2ccc(CN3CCOCC3)cc2)sc1C(N)=O	·	27.2%	·	·	·	·
C/C(=N\NC(=O)Cc1ccc(Cl)cc1)c1ccccc1O	?	?	?	?	5.17µM*	-38.8%
CC(=O)c1ccc(-c2cc(F)cc3c2OC(CNC(=O)Cc2cn4ccsc4n2)C3)s1 (configuration not stated)	i	·	·	·	·	·
CCOC(=O)c1cccc(NC(=O)c2cc3c(=O)n(C)c4ccccc4c3n2C)c1	i	-4.9%	2.5%	·	·	1.6%
COC(=O)c1onc(-c2ccccc2)c1C(=O)OC	?	2.2%	8.0%	5.7%	12.4%	1.1%
Cc1ccccc1CNC(=O)CN1C(=O)C2CCCCN2c2ccc(C(=O)N3CCCC3)cc21 (configuration not stated)	i	4.9%	14.9%	·	·	6.5%
Clc1ccc2nc(-c3ccccc3)cn2c1	i	3.7%	0.0%	2.9%	4.1%	-19.6%
O=C(NNC(=S)Nc1cccc(Cl)c1)c1ccccc1OC(F)F	i	?	12.6µM*	?	?	4.47µM*
Oc1ccc2ccccc2c1/C=C/c1ccc2c(Br)cc(Br)c(O)c2n1	?	?	?	?	29.1µM*	-83.3%
COc1ccc2c(c1)OC(C)CN(CCNC(=O)c1cccc(N3CCNC3=O)c1)C2 (configuration not stated)	i	·	·	·	·	·
Oc1cccc2ccc(/C=C/c3cccs3)nc12	i	0.0%	?	?	11.2µM*	-21.9%
CCn1c(C(=O)N2CCC(C(=O)N3CCN(c4cccc(C)c4C)CC3)CC2)cc2sccc21	·	·	11.2µM*	·	·	-12.9%
CCCC1=Nc2cc(C(=O)N3CCC(C(N)=O)CC3)ccc2Sc2ccccc21	i	-4.7%	18.6%	-4.8%	-6.8%	-1.2%
Oc1ccc(COCc2ccccc2)c2cccnc12	i	-19.3%	-22.0%	?	?	-56.2%
Cc1ccc(C(=O)/C=C/C(=O)c2ccc(C)cc2)cc1	?	?	-1.3%	-20.5%	11.6µM*	-22.8%
SMILES	ATXN viability	ATXN2 expr inh	TGFb inhibitor	HT1080-NT tox	HT1080 IDH1KD tx	HepG2 viability
CC(C)(C)C(=O)Nc1ccc(NC(=O)c2ccco2)nc1	i	0.891µM*	14.4%	3.6%	1.4%	-10.2%
COC(=O)c1ccccc1NC(=O)c1ccc(Cn2cc(Cl)cn2)o1	?	-22.0%	-1.3%	?	20.6µM*	-12.4%
Cc1ccc(NC(=O)c2ccc(NC(=O)C3CCCC3)cc2)c(C)c1	·	·	·	4.1%	3.4%	·
CC(C)(C)S(=O)(=O)c1nc2ccccc2s1	i	6.4%	-5.8%	-4.7%	-5.3%	-25.1%
N=c1c2c(-c3ccccc3)c(-c3ccccc3)n(Cc3ccco3)c2ncn1CCO	14.1µM*	?	?	18.4µM*	18.4µM*	-100.0%
CCOc1ccc(C(=O)Nc2ccc3nc(Nc4cccc(C(F)(F)F)c4)cc(C)c3c2)cc1OCC	i	4.3%	9.3%	·	·	4.3%
Nc1nnc(SCC(=O)NC2CCCC2)s1	i	5.3%	-0.7%	8.7%	14.0%	-1.0%
Oc1ccccc1C1CC(c2cccs2)=NC(c2cccc(Br)c2)N1 (configuration not stated)	i	50.7%	20µM*	?	?	-60.8%
O=C1C=CC(=O)N1c1ccc2c(c1)Cc1cc(F)ccc1-2	?	0.0%	-5.7%	22.8%	-8.2%	0.4%
COc1cccc(OCc2nc3ccccc3n2Cc2ccccc2)c1	i	33.2%	?	·	·	-54.7%
COc1cc(=O)n2c(c1C(=O)N(C)Cc1nonc1C)CCN(Cc1cccc(Cl)c1)CC2	i	·	·	·	·	·
CCOC(=O)C1CCCN(C(=O)c2ccc3c(c2)C(C)(C)CCC3(C)C)CC1 (configuration not stated)	i	0.0%	14.1µM*	?	?	-39.2%
COC(=O)[C@]12CCCCC=C1N(Cc1ccc(Cl)cc1Cl)C(=O)[C@H](CC(=O)NCCCCc1ccccc1)C2	?	-33.4%	·	?	?	·
O=C(CSc1nc2c([nH]c3ccccc32)c(=O)n1-c1ccc(Cl)cc1)NC1CCCCC1	?	15.2%	0.3%	·	·	-6.9%
CN1CCN(c2ccccc2NC(=O)c2ccc(N3CCCC3)c([N+](=O)[O-])c2)CC1	?	-23.4%	10.0%	13µM*	?	6.9%
CCOc1ccc(C(=O)N/N=C(/C)C2C(=O)c3ccccc3C2=O)cc1	?	-32.8%	2.6%	-12.1%	-11.5%	6.5%
CC(=O)Nc1ccc(Oc2cnc3ccccc3n2)cc1	i	5.9%	-8.2%	2.31µM*	2.59µM*	-1.3%
Fc1ccc(F)c(Nc2c3c(nc4ccc(Cl)cc24)CCC3)c1	?	?	?	·	·	17.8µM*
